Shown are actives, neighbours in structure and some others; about 7% of the full set was active somewhere.
DRD3 agonist = D3 dopamine receptor (human) agonism; max activation, %; D3R DiscoveRx beta-arrestin cells, luminescence, 90 min; actives 0.58% (n = 410,000); in the data active = max activation above about 30%; also: 0% is about no effect
Target sequence (P35462 whole entry, looked up): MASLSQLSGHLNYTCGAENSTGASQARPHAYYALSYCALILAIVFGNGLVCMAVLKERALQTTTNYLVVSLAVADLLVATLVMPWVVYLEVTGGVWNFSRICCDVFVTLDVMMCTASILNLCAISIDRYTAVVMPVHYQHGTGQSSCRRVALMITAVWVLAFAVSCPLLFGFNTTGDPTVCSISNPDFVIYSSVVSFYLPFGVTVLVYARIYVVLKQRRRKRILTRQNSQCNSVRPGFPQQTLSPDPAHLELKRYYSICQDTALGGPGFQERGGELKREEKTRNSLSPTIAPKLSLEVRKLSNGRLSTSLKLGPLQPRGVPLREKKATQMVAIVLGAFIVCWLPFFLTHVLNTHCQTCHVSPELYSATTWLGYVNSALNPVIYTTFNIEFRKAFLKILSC
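Agonist-mode cell screen: cells plated at 1500/well and incubated overnight at 37 °C, then exposed to library compounds for 90 min at 37 °C. Detection reagent was added for 30–60 min at room temperature, and luminescence was read.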
a7 integrin act = activators of alpha7 integrin expression for muscular dystrophy; alpha7betagal myoblasts, beta-gal FDG fluorescence, 48 h; Potency, µM (series often up to 38.3 µM), for inactives: at the highest dose activation, hits mostly activators; actives 0.064% (n = 350,000); AID 624291;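 also: potency is read from the fitted curve at half-maximal effect; 100% = response of the positive control SU9516; nearly all actives have a fitted effect of over 60% in size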
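Alpha7betagal+/- myoblasts (passage 13) were plated 16-24 hr, then exposed to compounds (1:260 dilution of DMSO stock) for 48 hours at 37C. After MPER lysis, β-galactosidase reporter activity was read as FDG fluorescence (ex 480/em 540) after 30 minutes.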
S2 tox = cell viability loss in ATXN counter-screen; S2 cells (HEK-293 line with an ATXN2-luciferase reporter) viability, CellTiter-Fluor protease fluorescence, 24 h; Potency, µM (top dose mostly 56.7 µM), usual class: cytotoxic; actives 0.49% (n = 400,000); AID 651635; also: potency is read from the fitted curve at half-maximal effect; nearly all actives have a fitted effect of over 40% in size
IL1B secr inh = inflammasome signaling inhibition, IL-1 beta readout. activity change, % at 57.5 µM. actives 4.7% (n = 360,000). THP-1 LPS/ATP IL-1B secretion, AlphaLISA, 16 h; hits give low values; in the data active = activity change below about -50%; inconclusive = mostly about -30% to -49%; also: % is scaled to controls: 0 for no effect and ±100 for the full control effect
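THP-1 cells pretreated 1 hr with compounds (up to 57.5 uM final), then stimulated with LPS (250 ng/mL final) plus ATP (1.25 mM final); secreted IL-1B measured by AlphaLISA after 16 hr, decreased signal indicating inhibition.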
DRD3 antagonist = blocks the human D3 dopamine receptor | P35462 | D3R cells, DiscoveRx beta-arrestin luminescence, antagonist mode; hits give low values | max response, negative = inhibition, % | actives 2.5% (n = 360,000) | AID 652054; in the data active = max response below about -50%; inconclusive = no clear call, values can overlap the other calls; also: % is scaled to controls: 0 for no effect and ±100 for the full control effect
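Cells plated overnight at 1500 cells/well, then exposed to library compounds with dopamine controls for 90 minutes at 37 degrees C. DiscoveRx reagent added for 30–60 minutes at room temperature; luminescence read, quantitative HTS format.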
ATXN2 expr inh = reduces ATXN2 reporter expression in HEK-293 cells | HEK-293 ATXN2-luciferase reporter, luminescence, 24 h | Potency, µM (doses to about 57 µM), without a hit: top-dose activity change, negative = inhibition, usual class: inhibitors | actives 0.72% (n = 360,000) | AID 1745845; also: potency is read from the fitted curve at half-maximal effect; % is scaled to controls: 0 for no effect and ±100 for the full control effect; nearly all actives have a fitted effect of over 55% in size
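ATXN2-luciferase reporter cells (luciferase flanked by upstream and downstream ATXN2 gene portions) were treated 24 h at 37 °C with compounds at up to 57 uM. SteadyGlo luminescence gave expression; GF-AFC fluorescence gave viability.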
* = called active by the depositor; i = inactive; ? = inconclusive; . = not tested or not shown; [ ] = remark or other dose. Unless noted, calls follow the shape of the dose curve; as a rule, active = well fitted curve in the direction sought with a large enough effect; inconclusive = small, poorly fitted or top-dose-only effect, or another doubt; inactive = no such curve, though single readings can be large; an effect the other way counts as inactive or inconclusive.

SMILES | DRD3 agonist | a7 integrin act | S2 tox | IL1B secr inh | DRD3 antagonist | ATXN2 expr inh
CC1CCN(c2ccc3c(c2)S(=O)(=O)c2cccc(C(=O)NCc4cccc(F)c4)c2C3=O)CC1 | 106* | 0% | . | 8 | 100 | 11%
Oc1ccc(CNCC2COc3ccccc3O2)cc1 (stereo not drawn) | 3 | 6% | i | -7 | -73* | -2%
S=C(Nc1ccc(Nc2ccccc2)cc1)NC1CCCCCC1 | -2 | -69% | ? | -79* | -22 | ?
CCOc1cc(Br)c(Br)c(C=Nc2ccc(NC(C)=O)cc2)c1O | 3 | -2% | ? | 4 | -100* | 2%
O=C(NCc1ccco1)c1ccc(-c2ccc3nccn3c2)cc1 | -8 | . | i | -101* | -18 | 15%
CCN(CC)c1ccc(C(=O)NN)cc1 | 1 | 18% | i | -52* | 10 | -11%
O=C(/C=C/c1c(Cl)cccc1Cl)N1CCOCC1 | 2 | -23% | i | -6 | -15 | .
CCOC(=O)c1sc(N/N=C/c2cccc(C)c2)nc1C | -1 | -6% | i | -4 | 7 | 32%
CC(=O)OCCNc1cc(SC(C)C)c2nonc2c1[N+](=O)[O-] | 0 | 13% | i | -22 | 6 | -16%
Cc1ccc(S(=O)(=O)CCC(=O)N2CCN(c3ccc(Cl)cc3)CC2)cc1 | 32* | -49% | i | 0 | 13 | ?
COc1ccc(O)c(C(=O)/C=C/c2cc3ccccc3o2)c1 | -2 | -45% | i | -99* | -62* | -21%
COCCn1c(=O)sc2ccccc2c1=O | 1 | 0% | i | 65 | 10 | -6%
Cc1nc2sccn2c(=O)c1CCN1CCC(=C(c2ccc(F)cc2)c2ccc(F)cc2)CC1 | -88 | . | ? | ? | -93* | -7%
COCc1cc(C)nc(N2CCN(c3ccccc3)CC2)c1C#N | 3 | -23%[7.66 µM] | i | -15 | 20 | -11%
C(=N\Nc1nc2ccccc2[nH]1)/c1c[nH]c2ccccc12 | 47* | -34% | i | -95* | 30 | 47%
Nc1ncc(-c2nnnn2-c2ccc(Cl)cc2)c(-c2ccc(Cl)cc2)n1 | 8 | -4% | i | 40 | -23 | 30%
N=c1c2c(ncn1CCCO)Oc1ccc3ccccc3c1C2c1ccccc1 (stereo not drawn) | -4 | 3% | ? | -56* | 15 | ?
OC(CCCN1CCCCC1)(c1ccccc1)c1ccc(C(F)(F)F)cc1 (stereo not drawn) | -23 | -58% | ? | -22 | -99* | ?
COc1cc(OC)cc(C(=O)Nc2nc3ccc(S(C)(=O)=O)cc3s2)c1 | 7 | -11% | i | 58 | 7 | -6%
CN(Cc1cccc2cnccc12)C(=O)c1cc(COc2ccc(F)cc2Cl)on1 | -5 | -29% | i | -51* | 0 | -24%
O=C(NCc1ccc(Cl)cc1)C(=O)c1cn(CC(=O)N2CCOCC2)c2ccccc12 | -2 | 23% | i | 2 | -23 | 11%
COc1ccc(N2CCN(CCCNC(=O)Cn3c(=O)c4cccn4c4ccccc43)CC2)cc1 | -5 | -4% | i | -13 | -60* | -13%
Cc1ccc(-n2c(C)cc(/C=C3/SC(=O)N(CC(=O)N4CCOCC4)C3=O)c2C)nc1 | 24 | 16% | i | 14 | 14 | 4%
CCNC(=O)C1CCCN(C(=O)c2ccc3snnc3c2)CC1 (stereo not drawn) | 0 | . | i | 44 | 22 | 2%
COc1cc(NC(=O)c2ccco2)c(C(=O)O)cc1OC | 3 | -3% | i | -23 | -17 | 0%
SMILES | DRD3 agonist | a7 integrin act | S2 tox | IL1B secr inh | DRD3 antagonist | ATXN2 expr inh
N#CC(c1ccc(Cl)cc1)c1ccc2c(C(F)(F)F)cc(C(F)(F)F)nc2n1 (stereo not drawn) | 1 | -61% | 2µM* | -105* | 0 | 0.71µM*
COc1ccc(CC2S/C(=N/N=C/c3ccccc3O)NC2=O)cc1 (stereo not drawn) | -12 | -37% | ? | 50 | -17 | ?
COc1ccccc1NC(=O)CSc1nnnn1Cc1ccccc1 | -5 | -8% | i | -3 | 11 | 0%
CCc1ccc(S(=O)(=O)NCc2ccc(C(=O)NCCN(Cc3ccccc3)C(C)C)cc2)cc1 | -16 | . | ? | -12 | -91* | ?
N#C/C(=C\c1cccs1)C(=O)c1ccccc1Cl | 4 | -26% | ? | -98* | 11 | ?
CCN1CCN(P2(=O)C=C(c3ccccc3)OC(c3ccccc3)=C2)CC1 | -32 | -1% | i | -21 | -81* | -21%
Cc1ccc(CNC(=O)c2cc(-c3ccccc3)nn2Cc2cc(C)no2)cc1 | -11 | -3% | i | -2 | -13 | 6%
O=C(Cc1ccc(F)cc1)NCc1nc2cccnc2n1Cc1ccc(F)cc1 | -9 | . | . | . | . | .
Fc1ccc(Nc2ccc(-c3ccc(F)cc3)nn2)cc1 | 1 | -12% | i | -27 | 15 | .
COc1ccc([C@H]2CC(=O)C=C(c3cccc(C(C)C)c3)C2)cc1 | -56 | -13% | i | ? | -61* | 10%
COc1cc(C2NC(=O)C(C#N)=C(S)N2c2ccccc2)ccc1OC(C)C (stereo not drawn) | 0 | -35% | i | -11 | -67* | -6%
CCCN=Cc1ccc(O)cc1 | 1 | -3% | i | 8 | 3 | -13%
CC(C)CCNC(=O)c1sc2ccc(S(=O)(=O)N3CCCCC3)cc2c1N | 5 | -14% | ? | -52* | 1 | -36%
Cc1ccc(NC(=O)COC(=O)c2nn(C)cc2Cl)cc1 | 0 | -17% | i | -5 | -3 | 3%
Cc1ccc(N=C2c3ccccc3C(=O)C2[N+](=O)[O-])cc1C (stereo not drawn) | -4 | -10% | i | 25 | -58* | 24%
CCOC(=O)C1=C(CN(C)Cc2ccccc2)NC(=O)NC1c1ccc(OC)cc1 (stereo not drawn) | 4 | . | . | . | . | .
O=c1oc2ccccc2c(Nc2cccc(O)c2)c1[N+](=O)[O-] | -3 | 9% | i | ? | -81* | -13%
CCOc1ccc(NC(=S)N(Cc2ccc(N(C)C)cc2)Cc2ccco2)cc1 | 6 | -42% | i | -19 | 11 | -9%
Clc1ccc(CNc2ncnc3[nH]ncc23)cc1Cl | 8 | 0% | i | -24 | 0 | -17%
O=C(CC(Nc1ccccc1Cl)C(=O)O)c1ccccc1 (stereo not drawn) | 0 | -365% | i | -55* | 5 | 132%
OC(COCc1ccc2c(c1)OCO2)CN1CCCCC1 (stereo not drawn) | -4 | -18% | i | -2 | -2 | .
O=C(Nc1ccccc1Oc1ccccc1)c1cc([N+](=O)[O-])ccc1Cl | 0 | -18% | i | -4 | 4 | -23%
COCc1cc(C)nc(N2CCCCC2)c1C#N | -3 | -21% | i | 0 | 16 | 5%
COc1ccc(N=Cc2cc(Cc3ccccc3Cl)cc([N+](=O)[O-])c2O)cc1OC | -15 | 10% | i | -4 | -96* | .

High-throughput results deposited in PubChem by National Center for Advancing Translational Sciences (NCATS).
